Data: PubChem BioAssay
Activity calls are given as the source filed them.

Experiments:
[1] = system: Plasmodium falciparum Sir2 (PF13_0152, Sir2A); assay: Plasmodium falciparum Sir2A binding compounds – biochemical, small-molecule microarray, 635 nm fluorescence, primary screen (AID 1098); details: fluorescence 635 nm, higher = more signal;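 also: score merges spot fluorescence intensity with its signal-to-noise ratio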
[2] = probe aDKK1 binding to arrayed compounds – biochemical, biotinylated probe, 635/667 nm fluorescence, primary screen (AID 1099); details: small-molecule microarray, higher = more signal;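 also: score merges 667nm spot fluorescence with signal to noise across triplicate slides; reference of the scale not given here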
[3] = probe aCHRDL2 binding to arrayed compounds – biochemical, biotinylated probe, 635/667 nm fluorescence, primary screen (AID 1100); details: small-molecule microarray, higher = more signal
[4] = change in splice reporter luminescence, either direction, cell-based, HEK293, spliceosome inhibition project, primary screen (AID 1101); details: HEK293 splicing luciferase reporter, 24 h, higher = more signal, called active from +8 up or from −8 down;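 also: HEK293 cells carrying a splicing-competent luciferase reporter gene; test concentration not given here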
[5] = molecular target: Fibroblast growth factor 10 (Homo sapiens) (UniProt O15520); assay: compounds binding fibroblast growth factor 10 – biochemical, small-molecule microarray, 635 nm fluorescence, primary screen (AID 1102); details: FGF10 binding, fluorescence 635 nm, higher = more signal
[6] = system: glycogen synthase kinase-3 (GSK3A per assay name; protocol says GSK3B); assay: compounds binding glycogen synthase kinase-3 – biochemical, small-molecule microarray, 635 nm fluorescence, GSK3A, primary screen (AID 1103); details: fluorescence 635 nm, higher = more signal; also: the record names both GSK3A and GSK3B
[7] = molecular target: Epidermal growth factor receptor (Homo sapiens) (UniProt P00533); assay: compounds binding epidermal growth factor receptor – biochemical, small-molecule microarray, 635 nm fluorescence, primary screen (AID 1104); details: EGFR binding, higher = more signal;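 also: score merges 667 nm emission intensity with spot signal to noise over triplicate slides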
[8] = molecular target: Follistatin-related protein 3 (Homo sapiens) (UniProt O95633); assay: compounds binding follistatin-related protein 3 – biochemical, small-molecule microarray, 635 nm fluorescence, primary screen (AID 1105); details: FSTL3 binding, higher = more signal;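 also: score merges emission near 667 nm and signal to noise per printed spot across three slides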
[9] = molecular target: Dickkopf-related protein 1 (Homo sapiens) (UniProt O94907); assay: small molecules binding DKK1 protein – biochemical, small-molecule microarray, 635 nm fluorescence scan, primary screen (AID 1106); details: higher = more signal;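 also: score merges emission near 667 nm with signal to noise over three replicate slides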
[10] = system: Inhibin beta A chain (activin A); assay: small molecules binding activin A – biochemical, small-molecule microarray, 635 nm fluorescence scan, primary screen (AID 1107); details: INHBA, higher = more signal;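 also: mouse activin A protein probed at 4.33 µg/mL on printed slides; score merges bound-protein fluorescence near 667 nm with spot signal-to-noise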

Sequence of Epidermal growth factor receptor (Homo sapiens) (P00533 whole entry, looked up): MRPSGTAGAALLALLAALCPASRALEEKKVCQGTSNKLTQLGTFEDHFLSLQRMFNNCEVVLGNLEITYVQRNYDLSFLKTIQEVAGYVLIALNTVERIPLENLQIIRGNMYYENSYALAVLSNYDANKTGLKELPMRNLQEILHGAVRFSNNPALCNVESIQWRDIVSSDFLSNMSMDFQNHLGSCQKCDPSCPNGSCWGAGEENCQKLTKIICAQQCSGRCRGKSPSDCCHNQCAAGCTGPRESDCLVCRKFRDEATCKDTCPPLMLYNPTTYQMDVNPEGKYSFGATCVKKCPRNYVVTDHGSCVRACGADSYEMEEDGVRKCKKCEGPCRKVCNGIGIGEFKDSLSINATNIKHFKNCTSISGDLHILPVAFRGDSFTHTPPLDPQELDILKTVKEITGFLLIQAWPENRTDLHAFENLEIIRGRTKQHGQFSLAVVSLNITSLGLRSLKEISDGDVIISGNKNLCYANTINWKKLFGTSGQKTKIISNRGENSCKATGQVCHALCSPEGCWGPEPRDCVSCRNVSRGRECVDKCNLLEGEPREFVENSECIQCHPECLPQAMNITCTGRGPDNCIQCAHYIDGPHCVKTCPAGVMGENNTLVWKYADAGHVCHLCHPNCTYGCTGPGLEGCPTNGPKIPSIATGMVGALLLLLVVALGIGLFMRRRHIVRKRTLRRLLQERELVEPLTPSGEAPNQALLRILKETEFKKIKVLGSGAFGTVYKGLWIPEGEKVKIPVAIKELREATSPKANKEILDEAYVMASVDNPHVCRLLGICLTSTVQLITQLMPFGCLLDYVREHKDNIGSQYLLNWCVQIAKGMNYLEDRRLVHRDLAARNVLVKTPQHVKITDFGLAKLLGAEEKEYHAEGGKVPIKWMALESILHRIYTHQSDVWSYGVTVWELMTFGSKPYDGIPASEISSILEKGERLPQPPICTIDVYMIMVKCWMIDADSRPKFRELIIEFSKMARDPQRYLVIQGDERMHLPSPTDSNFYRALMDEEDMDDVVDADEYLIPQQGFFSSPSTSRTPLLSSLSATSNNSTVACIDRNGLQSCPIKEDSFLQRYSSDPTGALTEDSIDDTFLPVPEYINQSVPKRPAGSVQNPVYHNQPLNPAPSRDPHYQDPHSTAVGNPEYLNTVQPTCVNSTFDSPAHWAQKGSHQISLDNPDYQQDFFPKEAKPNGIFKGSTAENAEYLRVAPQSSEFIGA
Sequence of Fibroblast growth factor 10 (Homo sapiens) (O15520 whole entry, looked up): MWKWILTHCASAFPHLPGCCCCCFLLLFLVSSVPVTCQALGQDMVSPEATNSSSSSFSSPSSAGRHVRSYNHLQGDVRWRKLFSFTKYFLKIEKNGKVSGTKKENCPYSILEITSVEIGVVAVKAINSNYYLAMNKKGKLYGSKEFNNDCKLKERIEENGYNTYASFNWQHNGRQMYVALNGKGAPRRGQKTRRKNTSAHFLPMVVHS
Sequence of Dickkopf-related protein 1 (Homo sapiens) (O94907 whole entry, looked up): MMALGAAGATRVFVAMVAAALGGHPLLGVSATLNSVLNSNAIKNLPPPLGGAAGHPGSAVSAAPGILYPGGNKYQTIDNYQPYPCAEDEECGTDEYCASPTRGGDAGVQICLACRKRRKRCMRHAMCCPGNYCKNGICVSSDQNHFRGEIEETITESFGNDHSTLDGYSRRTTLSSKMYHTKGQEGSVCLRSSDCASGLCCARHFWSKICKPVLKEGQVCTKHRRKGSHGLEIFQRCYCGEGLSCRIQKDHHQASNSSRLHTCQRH
Sequence of Follistatin-related protein 3 (Homo sapiens) (O95633 whole entry, looked up): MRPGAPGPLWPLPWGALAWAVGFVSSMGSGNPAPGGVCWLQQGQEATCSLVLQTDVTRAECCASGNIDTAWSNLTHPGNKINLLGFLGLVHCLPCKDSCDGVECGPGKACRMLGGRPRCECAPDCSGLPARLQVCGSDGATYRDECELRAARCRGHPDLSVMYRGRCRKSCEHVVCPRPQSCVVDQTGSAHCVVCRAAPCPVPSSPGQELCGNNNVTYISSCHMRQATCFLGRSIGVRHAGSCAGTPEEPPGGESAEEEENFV

Structure (SMILES)	composite z-score [1]	composite z-score [2]	composite z-score [3]	z-score [4]	composite z-score [5]	composite z-score [6]	composite z-score [7]	composite z-score [8]	composite z-score [9]	composite z-score [10]
CC1CC/C=C\[C@H]2OC34C=CCN(CCN5CCOCC5)C(=O)[C@H]3N(C(CO)C(C)C)C(=O)[C@@H]4C2C(=O)O1 (stereo not given in full)	1.5	-0.155	0.0473	-0.192 (inactive)	-0.268	0.169	-0.31	-0.239	-0.112	1.17
COC(=O)C1=CC(c2ccc(CO)cc2)=CC(C2CC2)N(Cc2cc3c(cc2Br)OCO3)C=C1C(=O)OC (stereo not given)	1.66	0.706	0.844	1.17 (inactive)	1.18	1.29	0.737	0.89	0.157	0.836
O=C1O[C@H](c2ccccc2)[C@H](c2ccccc2)N2[C@H]1[C@@H](C(=O)Nc1nc3ccccc3s1)[C@]1(C(=O)Nc3ccccc31)[C@H]2c1ccccc1OCCO	1.42	0.0289	0.505	-0.539 (inactive)	0.475	0.901	-0.115	0.399	-0.086	0.121
COC(=O)[C@@]1(Cc2ccc(F)cc2)[C@H]2c3cc(C(=O)N(C)C)n(Cc4ccsc4Br)c3C[C@H]2CN1C(=O)c1ccccc1	1.3	2.31	1.36	-3.81 (inactive)	1.16	0.0579	1.51	0.369	0.0249	0.5
C=CCNC(=O)[C@H]1[C@@H]2C(=O)O[C@@H](c3ccccc3)[C@@H](c3ccccc3)N2[C@@H](c2ccc(O)cc2)[C@]12C(=O)Nc1ccc(C#CCC(C(=O)OC)C(=O)OC)cc12	-0.147	0.199	0.599	-0.0204 (inactive)	0.727	1.04	-0.195	0.339	0.415	1.08
CCc1cccc(NC(=O)O[C@H]2[C@H](OC(=O)Nc3ccccc3-c3ccccc3)[C@H](OC(=O)Nc3ccccc3-c3ccccc3)[C@@H](OC)O[C@@H]2CO)c1	0.477	0.632	0.444	1.93 (inactive)	1.45	1.34	0.851	1.31	0.635	0.838
C=CCC(OC(C)=O)[C@@H]1[C@@H](N(Cc2ccc(-c3ccccc3)cc2)C(=O)Cc2ccc(OC)cc2)c2cc(OCCCO)ccc2N1C(=O)c1ccc2ccccc2c1 (stereo not given in full)	0.0435	0.0361	-0.002	-0.147 (inactive)	-0.0566	-0.0533	-0.0792	0.538	-0.0863	1.17
COCCOC(=O)N1C(=O)[C@@]2(c3cc(C#CCC(C(=O)OC)C(=O)OC)ccc31)[C@H](C(N)=O)[C@H]1C(=O)O[C@H](c3ccccc3)[C@H](c3ccccc3)N1[C@@H]2c1ccccc1OCCO	0.997	-0.202	-0.129	-1.32 (inactive)	1.37	1.31	0.958	1.09	0.47	0.486
COc1ccc([Si](C)(C)[C@H]2[C@H](CC(=O)N(CCO)Cc3ccccc3)O[C@@]3(C(=O)N(Cc4cccc(N5CCCCC5=O)c4)c4ccccc43)[C@@H]2C)cc1	0.535	-0.147	-0.13	-2.32 (inactive)	0.114	-0.0519	-0.0805	0.436	0.327	0.167
C=CCNC(=O)[C@@H]1[C@H]2C(=O)O[C@H](c3ccccc3)[C@H](c3ccccc3)N2[C@H](c2ccc(OCCO)cc2)[C@@]12C(=O)Nc1ccc(C#CCNC(N)=O)cc12	1.05	-0.123	0.584	-0.0958 (inactive)	-0.385	-0.402	-1.13	0.16	-0.456	1.31
C=CCC(OC(C)=O)[C@@H]1[C@@H](N(Cc2ccc(-c3ccccc3)cc2)C(=O)Cc2ccc(OC)cc2)c2cc(OCCCO)ccc2N1C(=O)Cc1ccc(OC)cc1 (stereo not given in full)	-0.214	0.642	0.327	-0.581 (inactive)	0.0842	-0.0794	-0.0897	-0.147	-0.191	1.59
COc1cccc(C)c1NC(=O)O[C@H]1[C@H](OC(=O)Nc2ccc3c(c2)OCO3)[C@H](OC(=O)Nc2ccc3c(c2)OCO3)[C@@H](OC)O[C@@H]1CO	1.28	-0.0573	0.306	-0.316 (inactive)	1.39	1.34	0.169	1.01	0.487	0.69
O=C1C2C=CC(C(O)C3CCCCC3)N(Nc3ccccc3F)C2C(=O)N1c1ccccc1 (stereo not given)	1.12	1.15	0.95	-0.505 (inactive)	0.873	1.29	0.157	1.08	-0.498	1.1
CC(C)(C)OC(=O)CC[C@@]1(C(=O)N2CCOCC2)N=C(c2ccc(OCCCO)cc2)O[C@@H]1c1ccccc1CN=[N+]=[N-]	1.23	0.956	1.15	0.178 (inactive)	1.28	0.818	0.234	0.488	-0.0447	1.01
CN1C(=O)C2C(C1=O)C1C=C(CCCO)C2C(C2CC2)N1C (stereo not given)	0.264	0.0917	0.38	-0.89 (inactive)	-0.158	-0.83	0.0501	-0.694	-0.741	0.411
C=CCNC(=O)[C@H]1[C@@H]2C(=O)O[C@@H](c3ccccc3)[C@@H](c3ccccc3)N2[C@@H](c2ccc(O)cc2)[C@]12C(=O)N(C(=O)OCCOC)c1ccc(C#Cc3ccc(OC)cc3)cc12	1.21	-0.0387	0.478	-0.294 (inactive)	0.88	1.08	0.215	0.448	0.211	0.794
C=C(C)C1CN([C@H](CO)c2ccccc2)C(=O)/C1=C\c1ccccc1 (stereo not given in full)	0.719	-0.316	-0.492	-0.921 (inactive)	0.716	0.22	0.0508	0.276	0.48	1.29
CO[C@H]1O[C@H](CO)[C@@H](OC(=O)CCc2ccccc2)[C@@H]2OC(=O)[C@@H](Cc3ccc4ccccc4c3)C/C=C/C[C@H](Cc3ccc4ccccc4c3)C(=O)O[C@@H]12	1.08	-0.653	0.46	-0.779 (inactive)	-0.361	-0.346	-0.691	0.0223	-1.19	0.499
N#Cc1ccc(NN2C(C(O)c3ccc(B(O)O)cc3)C=CC3CN(c4ccccc4)C(=O)C32)cc1 (stereo not given)	0.35	0.0933	0.584	0.441 (inactive)	-0.792	-0.824	-0.533	-0.172	-0.445	0.462
COc1c(C)cc(-c2nc(-c3ccccc3)c3c(c2C)CO[Si]3(C(C)C)C(C)C)cc1C	-0.186	-0.141	0.0757	-0.394 (inactive)	0.295	0.324	0.387	0.338	0.305	0.698
CCOC(=O)C[C@H]1[C@H](OC(=O)c2ccc(-c3ccccc3)cc2)[C@@H](NC(=O)C2CCCCC2)c2cc(OCCCO)ccc2N1C(=O)Cc1ccc(OC)cc1	-0.186	0.0229	0.0338	-0.772 (inactive)	0.135	0.178	0.273	0.217	0.0901	0.647
